Our source for the growth values is PubChem BioAssay (NCI).

This is part of a sample that, as a whole, favours compounds with a hit. Of some 83,000 tested, about 20% had one in any assay.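 Percent growth is the endpoint: 0 to 100 indicates growth inhibition (40 means 60% inhibition), 0 means no net growth, and negative values indicate cell death.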 Unmarked numbers belong to inactive results. Active and inactive are the calls of the source. The calls were made as follows: active = growth percent below 10; inactive = the rest.

Among the test systems are NCI-H23 lung; NCI-H226 lung; NCI-H322M lung; HOP-62 NSCLC; NCI-H460 lung; HOP-92 NSCLC; NCI-H522 lung; A549/ATCC NSCLC; 786-0 renal; COLO 205 colon; DU-145 prostate; K-562 leukemia; MALME-3M melanoma; MDA-MB-231 breast; RXF 393 renal; SF-268 CNS; SF-295 CNS; SF-539 CNS; UACC-257 melanoma; M14 melanoma.
Holding throughout (test): NCI-60 one-dose screen, 48 h (100 = growth as untreated, 0 = no growth, -100 = all killed)
Common to all, as to conditions: 10 µM unless noted

Take `CCN(CC)CCOc1ccc(Nc2ncc3cc(-c4c(Cl)cccc4Cl)c(=O)n(CCOC)c3n2)cc1`: the growth in the assay on NCI-H23 lung is -9.78% (active); in the assay on NCI-H226 lung, 28%; with NCI-H322M lung it was 17.5%; in the assay with HOP-62 NSCLC it was 6.51% (active); in the assay with NCI-H460 lung it was 3.65% (active); in the assay on HOP-92 NSCLC, -18.7% (active). Besides, the growth was -28.5% (active) in the assay on NCI-H522 lung; 0.456% (active) with A549/ATCC NSCLC; 5.35% (active) in the assay on 786-0 renal; -40% (active) in the assay on COLO 205 colon; -13.8% (active) in the assay with DU-145 prostate; 5.78% (active) with K-562 leukemia. For the same molecule, the growth is 10.6% in the assay on MALME-3M melanoma; -73.2% (active) with MDA-MB-231 breast; -64.4% (active) with RXF 393 renal; -9.68% (active) in the assay on SF-268 CNS; 25.7% in the assay on SF-295 CNS; -75.7% (active) with SF-539 CNS. The figures for the growth in the assay with UACC-257 melanoma and in the assay with M14 melanoma were 12.9% and -6.68% (active), respectively.
Take `COC(=O)c1ccc2cc(OC)c(OC)cc2c1`: the growth in the assay with NCI-H23 lung was 102%; with NCI-H226 lung, 97.6%; in the assay with NCI-H322M lung, 108%; in the assay with HOP-62 NSCLC, 107%; with NCI-H460 lung it was 108%; with HOP-92 NSCLC, 94.4%. Further, the growth was 98.9% in the assay with NCI-H522 lung; 77.4% in the assay with A549/ATCC NSCLC; 91.9% in the assay on 786-0 renal; 122% in the assay on COLO 205 colon; 116% with DU-145 prostate; 115% in the assay on K-562 leukemia. Besides, the growth in the assay with MALME-3M melanoma was 117%; with MDA-MB-231 breast, 127%; in the assay on RXF 393 renal, 97%; in the assay with SF-268 CNS, 114%; in the assay on SF-295 CNS it was 70.4%; in the assay with SF-539 CNS, 116%. Further, the growth with UACC-257 melanoma is 103%; in the assay with M14 melanoma, 110%.
Regarding `CC1(C)N=C(N)N=C(N)N1c1ccc(S(=O)(=O)Nc2nccs2)cc1`, the growth in the assay with NCI-H23 lung is 101%; in the assay with NCI-H226 lung it was 101%; in the assay on NCI-H322M lung, 104%; in the assay on HOP-62 NSCLC, 95.8%; in the assay on NCI-H460 lung it was 104%; in the assay with HOP-92 NSCLC, 87.2%. The growth is 91.1% in the assay on NCI-H522 lung; 96.1% with A549/ATCC NSCLC; 99.5% in the assay with 786-0 renal; 105% in the assay with COLO 205 colon; 103% in the assay on DU-145 prostate; 98.9% in the assay on K-562 leukemia. In addition, the growth in the assay on MALME-3M melanoma is 99.3%; in the assay on MDA-MB-231 breast it was 103%; in the assay with RXF 393 renal, 105%; in the assay on SF-268 CNS, 94.3%; in the assay with SF-295 CNS it was 101%; with SF-539 CNS it was 95.1%. Moreover, the growth in the assay with UACC-257 melanoma is 98.5%; with M14 melanoma, 99.6%.
For the molecule `COC(=O)c1nc(-c2ccccc2)oc1S(=O)(=O)N1CCCC(C)C1` (stereo not given), the growth in the assay with NCI-H23 lung was 87.8%; in the assay with NCI-H226 lung, 90.6%; in the assay with NCI-H322M lung, 90.2%; in the assay on HOP-62 NSCLC, 107%; in the assay on NCI-H460 lung, 102%; with HOP-92 NSCLC, 72.7%. Besides, the growth was 28.6% in the assay with NCI-H522 lung; 96.8% in the assay with A549/ATCC NSCLC; 59.1% in the assay on 786-0 renal; 67.7% in the assay with COLO 205 colon; 91.3% in the assay on DU-145 prostate; 17.7% in the assay with K-562 leukemia. For the same molecule, the growth with MALME-3M melanoma is 78.2%; with MDA-MB-231 breast, 76.8%; in the assay with RXF 393 renal, 78.8%; with SF-268 CNS, 85.8%; with SF-295 CNS, 108%; in the assay with SF-539 CNS, 85%. For the same molecule, the figures for the growth in the assay with UACC-257 melanoma and with M14 melanoma were 82.3% and 39.3%, respectively.
`Nc1ncnc2c1N=C(c1ccc(Cl)cc1)CC(c1cccc(Nc3ccnc4cc(Cl)ccc34)c1)N2` (stereo not given): the growth with NCI-H23 lung was 66.8%; in the assay on NCI-H226 lung it was 87.5%; in the assay on NCI-H322M lung it was 84.1%; in the assay with HOP-62 NSCLC, 70.4%; in the assay on NCI-H460 lung, 75.6%; in the assay with HOP-92 NSCLC, 44.7%. In addition, the growth in the assay with NCI-H522 lung is 93.8%; with A549/ATCC NSCLC, 84.5%; in the assay on 786-0 renal, 67.5%; in the assay with COLO 205 colon, 66.2%; in the assay on DU-145 prostate, 83.2%; in the assay on K-562 leukemia it was -0.992% (active). Further, the growth is 84.8% with MALME-3M melanoma; 63.5% with MDA-MB-231 breast; 34.1% in the assay on RXF 393 renal; 53.4% in the assay on SF-268 CNS; 67% in the assay with SF-295 CNS; 76% with SF-539 CNS. The growth with UACC-257 melanoma was 105%; in the assay with M14 melanoma, 64.8%.
Turning to `N#Cc1ccc(O)c(C2=NCC(c3ccc(-c4ccccc4)cc3)O2)c1` (stereo not given), the growth in the assay with NCI-H23 lung is 27.8%; in the assay on NCI-H226 lung, 29.8%; in the assay on NCI-H322M lung it was 33%; with HOP-62 NSCLC, 2.79% (active); with NCI-H460 lung, 1.31% (active); in the assay with HOP-92 NSCLC, 35%. Further, the growth in the assay with NCI-H522 lung is -8.42% (active); with A549/ATCC NSCLC it was 2.62% (active); in the assay with 786-0 renal it was 20.1%; with COLO 205 colon it was 1.08% (active); with DU-145 prostate it was 30.5%; with K-562 leukemia it was 7.82% (active). Moreover, the growth in the assay with MALME-3M melanoma was 17.4%; with MDA-MB-231 breast, 25%; in the assay with RXF 393 renal, 42.2%; with SF-268 CNS it was 19.7%; in the assay with SF-295 CNS, 19.4%; in the assay with SF-539 CNS it was -9.06% (active). The growth is 13.2% in the assay on UACC-257 melanoma and -16.6% (active) in the assay with M14 melanoma.
`CC1=C(Cl)C(=O)c2cc(C)ccc2C1=O`: the growth in the assay with NCI-H23 lung is 100%; in the assay with NCI-H226 lung, 86.3%; in the assay with NCI-H322M lung, 94.4%; in the assay with HOP-62 NSCLC it was 105%; in the assay with NCI-H460 lung it was 115%; with HOP-92 NSCLC, 88.5%. Also, the growth is 93% in the assay on NCI-H522 lung; 101% in the assay on A549/ATCC NSCLC; 102% in the assay on 786-0 renal; 114% with COLO 205 colon; 115% in the assay with DU-145 prostate; 102% in the assay with K-562 leukemia. The growth in the assay with MALME-3M melanoma was 114%; in the assay on MDA-MB-231 breast, 103%; in the assay on RXF 393 renal, 84.9%; with SF-268 CNS, 88%; in the assay with SF-295 CNS, 108%; in the assay with SF-539 CNS, 116%. Besides, the growth in the assay on UACC-257 melanoma is 106%; in the assay with M14 melanoma it was 112%.
For `CCN(CC)CCOc1ccc2c(-c3ccccc3)c(-c3ccc(OC)cc3)c(=O)oc2c1`, the growth in the assay with NCI-H23 lung was 70.3%; in the assay with NCI-H226 lung, 85.2%; in the assay with NCI-H322M lung it was 122%; in the assay on HOP-62 NSCLC, 95%; in the assay on NCI-H460 lung it was 57.4%; in the assay with HOP-92 NSCLC, 63.9%. The growth in the assay with NCI-H522 lung is 66.8%; in the assay on A549/ATCC NSCLC it was 70.6%; in the assay on 786-0 renal, 65.9%; in the assay on COLO 205 colon, -38.8% (active); in the assay on DU-145 prostate, 95.6%; with K-562 leukemia it was 25%. The growth was 83% with MALME-3M melanoma; 67.3% in the assay on MDA-MB-231 breast; 50.9% in the assay with RXF 393 renal; 89.8% in the assay on SF-268 CNS; 62.9% with SF-295 CNS; 58.7% in the assay on SF-539 CNS. The growth was 18.1% in the assay on UACC-257 melanoma and -7.02% (active) in the assay on M14 melanoma.
